Results as given in ChEMBL document CHEMBL4513216, “Probing the Open Global Health Chemical Diversity Library for Multistage-Active Starting Points for Next-Generation Antimalarials” (ACS Infect Dis, 2020).
Among all 69,000 compounds or so, about 8,600 (12%) showed an effect of 50% or more. The entries come from a sample that favours strong results as a whole.

The molecules below were run on Plasmodium berghei (assay: Screen against P. berghei liver stage (PbLuc), transformed with Luciferase, at 10uM). Conditions: tested at 10 uM.
Format: functional, HepG2

SMILES	INHIBITION
COCCCN1CCC(C(=O)c2cc(F)ccc2F)CC1	56.4%
Cc1nn(C)c(C)c1CC(=O)N1CCCC(n2ccnc2C)C1 (stereo not drawn)	23.7%
CCOC1CCN(C(=O)c2ccc(-c3cccc(C)c3)[nH]c2=O)CC1	-16%
Cc1nc(C)c(C(=O)Nc2cccc(CN3CCC(CO)CC3)c2)o1	61.8%
CCS(=O)(=O)c1ccc(N2CCC(NC(=O)CC3CCCC3)CC2)cc1	60.1%
COc1ccc(NC(=O)N2CCCC2c2ccco2)c(OC)c1 (stereo not drawn)	41.5%
CC(C)N1CCC(CC(=O)N2CCC(C(O)c3nccn3C)CC2)CC1 (stereo not drawn)	46.7%
CCCn1ccnc1-c1cccc(NC2CCOC2)c1 (stereo not drawn)	33.4%
CN(C)Cc1noc2c1CN(C(=O)c1ccncc1)CC2	39.4%
CCn1nnc2c1C(COCCN(C)C)CN(S(C)(=O)=O)C2 (stereo not drawn)	43.8%
COCCNCc1cc2ccc(C)c(C)c2[nH]c1=O	1.475%
Cc1cc(C)n(CC(=O)N2CCCC2c2cc3cccnc3[nH]2)n1 (stereo not drawn)	9.05%
O=C(c1cnccn1)N1CC[C@H]2C[C@@H](c3ccncn3)O[C@@H]2C1	29.9%
Cc1cc(CN2CCC(c3cc(Cc4ccccc4)n[nH]3)CC2)[nH]n1	30.9%
COCCCn1ccc(NS(=O)(=O)c2cc(F)c(C)cc2F)n1	23.1%
CC(C)N1CCC(Cc2cncc(-c3ccccc3C(=O)O)n2)CC1	38.7%
O=C1CC2(CCN(Cc3ccco3)C2)CN1c1ccc2c(c1)OCO2 (stereo not drawn)	78.8%
CCn1ncc(-c2cc(C(F)F)nc3sc(C(N)=O)c(N)c23)c1C	64.8%
O=C(c1ccncc1)N1C[C@@H]2OCCN(CCN3CCCC3)[C@@H]2C1	32.2%
COCCNC(=O)CN1CCCC1c1c(C)nn(C)c1Cl (stereo not drawn)	36.1%
CC(C)CNC(=O)Nc1ccc(CN2CCOC2=O)cc1	23.2%
Cc1ccc2c(n1)N(CCN(C)C)CCN(Cc1c(C)noc1C)C2	42.6%
CN(C)C(=O)CN1CCCC1c1nc(N)ncc1-c1ccc(F)cc1 (stereo not drawn)	34%

SMILES	INHIBITION
COc1c(CNCCC(=O)NC2CCCC2)c(C(C)C)nn1C	21%
O=C1CCC2(CCN(Cc3ccc(F)cc3)CC2)N1CCN1CCCC1	-22.1%
COCCCn1cnnc1CNc1cc(C)nc2ccnn12	27.9%
O=C(NCC1CCCO1)c1cc(-c2ccncc2)c2cnccc2n1 (stereo not drawn)	-3.02%
NC(=O)c1csc(N2C[C@@H](CN3CCCCC3)[C@@H](CO)C2)n1	14.45%
CCC(=O)N1CCCC1c1ccsc1 (stereo not drawn)	50.4%
Cc1cc(C)n(CC2CCCCN2CC(=O)Nc2nncs2)n1 (stereo not drawn)	11.1%
O=C(N1CCOCC1)[C@@]12CCO[C@@H]1CCN(C1CCOCC1)C2	38.5%
O=C1CCCC2=Nc3nonc3NC(c3ccc(F)cc3F)C12 (stereo not drawn)	-37.6%
Cc1cnc(C(=O)NCC2CCOc3ccccc3C2)cn1 (stereo not drawn)	24.4%
CCc1nc(C)cc(N2CCN(C(=O)[C@@H]3C[C@H]4C=C[C@@H]3C4)CC2)n1	-2.09%
COC(=O)CC1CCN(C(=O)Nc2ccc(-c3ccn[nH]3)cc2)C1 (stereo not drawn)	37.7%
Cc1csc2cc(C(=O)NC3CC3)cnc12	-82.4%
Cc1ncsc1CNC(=O)NCC1(c2ccc3c(c2)OCO3)CC1	70.2%
COCC1CN(c2ccc(C)nn2)Cc2cnn(C)c21 (stereo not drawn)	20.6%
Cc1noc(-c2ccnc(Oc3cccc(CN4CCCC4)c3F)c2)n1	83.3%
N#Cc1ccccc1C(=O)N1C[C@@H]2CC[C@H]1CN(Cc1ccccc1)C2	27.6%
COc1ccc(-c2cc(C3CCCCCN3S(C)(=O)=O)on2)cc1 (stereo not drawn)	12.725%
COc1ccc(C(O)CN2CC(n3cc(C)cn3)C2)cc1 (stereo not drawn)	57.2%
Cc1cc(CN2CCC(C3CCN(CCc4ccccc4)CC3)C2)[nH]n1 (stereo not drawn)	9.63%
COc1ccc(F)c(CN(CCCn2ccnc2)Cc2ccc(C)s2)c1	86.9%
CS(=O)(=O)N1CCOCC2(CN(Cc3ccsc3)CCO2)C1 (stereo not drawn)	0.139%
Cc1ncsc1CN1CCC2(CC1)CC(=O)N(Cc1ccc(Cl)cc1)C2	-16%

SMILES	INHIBITION
CN1CCN(C(=O)c2cc3sccc3n2Cc2ccc(Cl)cc2)CC1	13.9%
CCS(=O)(=O)N1CCCC2(CCCN2C(=O)c2cscn2)C1 (stereo not drawn)	4.02%
CNS(=O)(=O)c1ccc(CNC(=O)NCC2CCC2)cc1	-75.2%
CCCN1CCN(C(=O)c2ccc3nc(C)oc3c2)[C@H]2CS(=O)(=O)C[C@H]21	33%
Cc1cc(C)c(CNC(=O)NCC(O)c2ccc(Cl)cc2)c(=O)[nH]1 (stereo not drawn)	29.2%
Cc1cc(CNCC2(O)CCOCC2)ccc1F	76.8%
CC(C)(C)C(=O)N1CCC2(COCc3cnc(N4CCOCC4)nc32)C1 (stereo not drawn)	-18.2%
Cc1nc(C2CCCN(C(=O)c3cnn(C4CCCCC4)c3)C2)no1 (stereo not drawn)	-25.9%
CCN(Cc1cccc2c1OCO2)C(=O)C(C)c1cccnc1 (stereo not drawn)	40.9%
CN1CCCC1c1cccc(Cc2ccc(F)cc2)n1 (stereo not drawn)	100%
CN(C)C(=O)CN1C[C@H]2CC[C@@H](C1)N(Cc1ccccc1OCCO)C2	59.7%
CN(C)C(=O)c1cn[nH]c1C1CCCN1Cc1cncn1C (stereo not drawn)	-11.3%
Cc1nc(C2CCCN2Cc2ccc(S(=O)(=O)N(C)C)o2)no1 (stereo not drawn)	22.3%
O=S(=O)(C1CC1)N1CCOCC2(CCN(c3ccccn3)C2)C1 (stereo not drawn)	-26.1%
COc1cccc(CNC(=O)c2nc3c(s2)CCN(C(C)=O)CC3)c1	10.1%
CC(C)(C)c1nc(CN(Cc2cccs2)CC2CCCO2)no1 (stereo not drawn)	11.2%
CCn1ncc(S(=O)(=O)N2CCCC3(CC=CNC3=O)C2)c1C (stereo not drawn)	46.2%
Cc1ccc(CNc2cc(N3CCCC3CO)ncn2)s1 (stereo not drawn)	-23.9%
Cc1cnc2c(c1NCc1cccs1)c(=O)n(C)c(=O)n2C	54.1%
CC(=O)N1CC(=O)N(c2ccccc2)CC12CCN(CC1CC1)C2 (stereo not drawn)	27.9%
c1ccc(CO[C@@H]2CO[C@@]3(CCN(Cc4ccccn4)C3)C2)nc1	1.58%
c1cc2ccc(N3CCN(Cc4ccc5c(c4)OCO5)CC3)nc2[nH]1	44.7%
c1cncc(-c2nnc([C@H]3CCN(CC4CC4)C3)o2)c1	67.8%

SMILES	INHIBITION
CN(Cc1nnc(-c2cccs2)o1)C(C(N)=O)c1cccc(F)c1 (stereo not drawn)	-15.3%
c1cnc(-c2nc(CN3CCCN(Cc4cccs4)CC3)cs2)nc1	39.75%
Cc1ccoc1C(=O)N1CCO[C@H]2[C@H](OCC3CCOCC3)CC[C@@H]21	-0.182%
CC(C)COC(C)C(=O)NCc1ccccc1Cn1ccnc1 (stereo not drawn)	32.3%
O=C(NCC1CC2(CO1)CN(c1nncs1)C2)C1CCC1 (stereo not drawn)	1.36%
Cn1cnc2c1C(COCc1cccnc1)N(Cc1nccs1)CC2 (stereo not drawn)	20.1%
COc1ccc2c(c1)CCCN(C(C)C(=O)NC(C)C)C2 (stereo not drawn)	-9.87%
CCN1CCC2(CCC(=O)N2Cc2cccc(C)n2)CC1	-6.77%
COc1ccc(CN2CCCCCC2c2cccs2)c(O)c1 (stereo not drawn)	4.35%
CN(Cc1cccnc1)[C@@H]1CN(C(=O)c2ccno2)[C@@H]2CCCO[C@H]12	50.3%
Cc1ccc(N(CCC#N)C(=O)CN2CCCC2c2ccsc2)cc1 (stereo not drawn)	3.45%
CC(C)N1CCC(C(=O)N2CCC(C(O)c3nccn3C)CC2)CC1 (stereo not drawn)	9.41%
NCC(c1ccccc1)N1CCc2sccc2C1 (stereo not drawn)	-41.8%
Cc1ccc(C(=O)N2CCC(Oc3ccccc3)CC2)c(=O)[nH]1	29.4%
N#CCCCOc1cccnc1NC(=O)Cc1ccccc1F	65.2%
Cc1[nH]ccc1C(=O)N1CCN(C)C2(CCC(=O)N(C)CC2)C1 (stereo not drawn)	-2.39%
COC(=O)CCC(=O)N1CCc2nc(C(=O)N3CCCCC3)sc2CC1	57.1%
O=C(N1CCOCC1)[C@@]12CCO[C@@H]1CCN(CC1CCCC1)C2	53.4%
CCc1nc(C)c(C(=O)NCCN2CCC(C)CC2)s1	15.6%
CNc1ncccc1CN1CCN(C)CC(C(N)=O)C1 (stereo not drawn)	33.2%
CC(C)c1nnc2n1CCN(Cc1cccc3c1OCCO3)C2	-67.8%
COc1cccc2cc(CNCc3ccnc(N(C)C)c3)oc12	-4.94%
Cc1cccc(C(=O)N2CCSCC2)c1NC(=O)c1ccsc1	1.56%

SMILES	INHIBITION
CCc1ccc(C2CCCCCN2C(=O)CNC(=O)NC2CC2)o1 (stereo not drawn)	68%
Cc1cc(C)cc(CCC(=O)N2CCN(c3cc(C)nc(N)n3)CC2)c1	80.5%
Cc1ccc(-c2[nH][nH]c(=O)c2CCN)cc1	44.9%
CNc1nc(CNC(=O)Nc2cccc(OC)c2)cs1	23.5%
Cc1noc(C)c1CN(C)C(=O)NC(C)Cc1ccco1 (stereo not drawn)	53.3%
Cc1nnc(C(C)Nc2cccc(COCCOC(C)C)c2)o1 (stereo not drawn)	21.5%
O=C(c1ccn(COc2ccc(F)cc2)n1)N1CCCC1	-28%
O=c1ccc2c(n1CC1CC1)CCC(NS(=O)(=O)C1CC1)C2 (stereo not drawn)	14.8%
CCN(Cc1cnn(C)c1)C[C@H]1CC[C@@H](Cc2ccc(OC)nc2)O1	-22.3%
Cc1nn(C)c(Cl)c1C1CCCN1C(=O)c1ccc[nH]1 (stereo not drawn)	25.1%
CCC1CN(C(=O)Cc2coc(-c3ccccc3)n2)CCO1 (stereo not drawn)	7.4%
CN(C)c1ncccc1CNS(=O)(=O)c1ccccc1F	34.7%
CC(C)c1nn(C)c(N(C)C)c1CNC(C)c1ccc2c(c1)OCO2 (stereo not drawn)	22.3%
Cc1ccc(C2CCCN(S(=O)(=O)N3CCOCC3)C2)nc1 (stereo not drawn)	19.85%
O=C1Nc2ccccc2CNC12CCN(CC1CC1)CC2	20.1%
N#Cc1cc(NC(=O)c2ccsc2)ccc1N1CCC(O)CC1	35.1%
N#Cc1cc(S(N)(=O)=O)ccc1N1CCN(c2ccccc2)CC1	-33.7%
Cc1cc(C)c2c(NCCC3(O)CCCC3)ncnc2n1	42.3%
CCc1nnc(CN(C)Cc2cccc(C(=O)Nc3ccnn3C)c2)o1	35%
CC(=O)Nc1nc(-c2ccc(F)cc2)c[nH]1	63.6%
Cn1cccc1C(=O)N[C@H]1CN(Cc2ccoc2)[C@@H]2CCCO[C@H]12	34.9%
